ADAM17 inh = inhibitors of human ADAM17 | AID 720648 | inhibition, % at 6.95 µM | 0.83% of 370,000 active | P78536 | recombinant ADAM17, EDANS/DABCYL FRET peptide cleavage;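 active means inhibition above the mean of compounds lying between control limits plus 3 SD, set per campaign, cut at about 8.5% in these data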
FAS-TE inh = blocks the thioesterase domain of human fatty acid synthase | inhibition, % at 15 µM | 0.67% of 360,000 active | recombinant FAS-TE, OMFH fluorogenic substrate, fluorescence endpoint;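 active means compounds whose normalised, plate-corrected inhibition of enzyme fluorescence in the single-dose primary screen is 50% or more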
Target sequence (P49327 whole entry, looked up, the tested form may be a part): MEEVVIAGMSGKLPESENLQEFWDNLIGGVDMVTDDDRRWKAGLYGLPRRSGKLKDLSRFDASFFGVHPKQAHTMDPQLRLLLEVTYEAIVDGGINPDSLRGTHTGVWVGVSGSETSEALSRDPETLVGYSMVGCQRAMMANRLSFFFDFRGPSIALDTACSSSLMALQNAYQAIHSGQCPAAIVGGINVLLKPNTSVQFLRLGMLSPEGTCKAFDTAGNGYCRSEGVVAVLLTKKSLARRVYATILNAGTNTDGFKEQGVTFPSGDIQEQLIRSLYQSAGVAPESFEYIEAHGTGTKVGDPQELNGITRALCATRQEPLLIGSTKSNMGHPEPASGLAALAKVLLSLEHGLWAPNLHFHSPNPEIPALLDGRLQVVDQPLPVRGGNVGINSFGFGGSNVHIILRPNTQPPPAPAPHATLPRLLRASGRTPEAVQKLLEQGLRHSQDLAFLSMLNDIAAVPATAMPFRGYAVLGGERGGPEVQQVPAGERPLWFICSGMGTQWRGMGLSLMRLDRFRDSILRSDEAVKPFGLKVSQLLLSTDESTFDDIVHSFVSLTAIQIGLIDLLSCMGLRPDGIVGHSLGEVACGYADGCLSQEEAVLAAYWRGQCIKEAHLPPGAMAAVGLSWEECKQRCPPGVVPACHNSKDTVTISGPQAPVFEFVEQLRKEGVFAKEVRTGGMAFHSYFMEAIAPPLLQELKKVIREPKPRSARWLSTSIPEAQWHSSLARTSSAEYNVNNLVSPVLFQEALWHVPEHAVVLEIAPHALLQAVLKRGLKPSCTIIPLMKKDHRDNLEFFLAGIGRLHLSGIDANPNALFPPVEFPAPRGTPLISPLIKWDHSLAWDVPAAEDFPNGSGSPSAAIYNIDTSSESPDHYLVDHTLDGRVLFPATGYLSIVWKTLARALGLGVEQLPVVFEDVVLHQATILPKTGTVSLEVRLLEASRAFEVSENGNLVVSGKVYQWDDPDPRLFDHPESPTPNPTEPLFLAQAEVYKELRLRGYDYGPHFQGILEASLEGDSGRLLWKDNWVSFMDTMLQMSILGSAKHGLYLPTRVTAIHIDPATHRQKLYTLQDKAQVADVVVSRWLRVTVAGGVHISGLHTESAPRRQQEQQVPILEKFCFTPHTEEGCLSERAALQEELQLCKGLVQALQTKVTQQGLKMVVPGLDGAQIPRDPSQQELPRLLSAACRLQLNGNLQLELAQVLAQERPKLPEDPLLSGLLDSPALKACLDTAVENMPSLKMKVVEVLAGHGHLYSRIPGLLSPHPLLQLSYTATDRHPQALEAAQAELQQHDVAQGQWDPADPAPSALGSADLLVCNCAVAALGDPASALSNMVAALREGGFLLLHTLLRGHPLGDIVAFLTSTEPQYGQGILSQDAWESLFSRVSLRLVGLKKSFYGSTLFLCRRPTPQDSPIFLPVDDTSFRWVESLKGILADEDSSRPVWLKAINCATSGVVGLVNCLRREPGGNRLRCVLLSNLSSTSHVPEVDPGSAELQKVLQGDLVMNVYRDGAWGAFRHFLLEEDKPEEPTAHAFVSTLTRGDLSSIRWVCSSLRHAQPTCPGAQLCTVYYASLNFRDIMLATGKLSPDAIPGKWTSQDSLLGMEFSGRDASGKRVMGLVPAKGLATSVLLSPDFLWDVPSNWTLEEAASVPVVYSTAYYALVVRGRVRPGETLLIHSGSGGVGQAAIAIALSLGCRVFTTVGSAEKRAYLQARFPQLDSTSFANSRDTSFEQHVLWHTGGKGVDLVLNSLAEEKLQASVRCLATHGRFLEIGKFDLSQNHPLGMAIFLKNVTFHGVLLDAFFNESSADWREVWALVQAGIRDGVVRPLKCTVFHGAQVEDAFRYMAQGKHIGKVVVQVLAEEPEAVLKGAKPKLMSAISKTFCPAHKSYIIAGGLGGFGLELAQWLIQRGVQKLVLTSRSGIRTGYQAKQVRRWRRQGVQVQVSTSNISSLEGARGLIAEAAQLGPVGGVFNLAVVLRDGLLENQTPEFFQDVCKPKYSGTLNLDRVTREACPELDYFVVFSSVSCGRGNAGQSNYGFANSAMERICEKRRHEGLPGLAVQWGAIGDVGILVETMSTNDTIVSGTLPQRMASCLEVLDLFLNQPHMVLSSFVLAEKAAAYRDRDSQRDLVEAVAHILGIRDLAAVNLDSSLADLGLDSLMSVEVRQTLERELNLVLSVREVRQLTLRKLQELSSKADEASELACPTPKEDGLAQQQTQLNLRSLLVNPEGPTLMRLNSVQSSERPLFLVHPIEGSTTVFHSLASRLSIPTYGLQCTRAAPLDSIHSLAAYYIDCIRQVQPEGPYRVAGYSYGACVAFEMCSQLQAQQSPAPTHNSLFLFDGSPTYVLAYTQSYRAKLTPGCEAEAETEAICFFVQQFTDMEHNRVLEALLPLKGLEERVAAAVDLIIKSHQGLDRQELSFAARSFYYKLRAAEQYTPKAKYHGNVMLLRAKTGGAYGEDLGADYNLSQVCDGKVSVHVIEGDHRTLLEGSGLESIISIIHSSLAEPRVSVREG
ADAM10 inh = ADAM10 inhibition, QFRET primary screen. O14672. recombinant ADAM10, EDANS/DABCYL FRET peptide cleavage, 3 h. inhibition, % at 7 µM. 0.62% of 370,000 active. AID 720582;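 active means inhibition above a per-campaign cutoff equal to the mean of compounds falling between control-based bounds plus 3 SD, cut at about 20% in these data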
NR3A LBD binder = NR3A (human) ligand-binding domain modulation; NR3A LBD differential scanning fluorimetry, Tm shift; 0% = protein alone, 100% = glycine-bound protein; 2.5% of 340,000 active; Tm shift relative to glycine control, % at 25 µM; AID 1259313;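 active means melting temperature shift of at least 10% of the positive control shift, at one fixed dose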
KLK7 zymogen act = proKLK7 (human) activation, primary screen; 0.9% of 370,000 active; AID 652039; activation, % at 7 µM; purified proKLK7, EDANS-DABCYL substrate fluorescence; 100% is mature enzyme control, 0% vehicle; P49862;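 active means activation above the mean of all tested compounds plus 3 SD, computed per campaign excluding outliers beyond control limits, cut at about 13% in these data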
Hits are given with their value; 0 = inactive; - = no result shown. This is a sample that favours compounds with a hit; in the whole collection about 4.6% have one here.

SMILES	ADAM17 inh	FAS-TE inh	ADAM10 inh	NR3A LBD binder	KLK7 zymogen act
c1cncc(-c2nc3cc4ccccc4cc3[nH]2)c1	0	0	0	22	0
O=C(CSc1nc2ccccc2[nH]1)c1c[nH]c2ccccc12	0	0	0	14	0
COc1ccc(CC(=O)NNC(=O)COc2ccc(C)cc2)cc1S(=O)(=O)N1CCOCC1	0	0	0	10	0
CCOC(=O)[C@]12CCCCC/C=C\1N(CCc1ccc(Cl)cc1)C(=O)[C@H]2CC(=O)NCCCOC	0	-	0	-	0
CCc1ccc2[nH]c3nc(N/N=C/c4ccc(O)cc4O)nnc3c2c1	0	0	0	19	0
O=C(OCc1ccccc1)/C(=C/c1cccc([N+](=O)[O-])c1)NC(=O)c1ccco1	0	0	0	0	0
O=C(OC12CCCN(C1)/C(=C/c1ccncc1)C2)c1ccco1 (stereo unspecified)	0	-	0	-	0
CCOc1ccc(N/C=C/C(=O)c2ccccc2)c([N+](=O)[O-])c1	0	0	0	18	0
CC(=O)Nc1ccc(S(=O)(=O)Nc2cc(C)c(-n3nc4ccccc4n3)cc2O)cc1	0	0	0	10	0
Cc1cc(N/N=C/c2ccc(O)c(C)c2O)nc(-c2ccccc2O)n1	0	0	0	32	0
COc1ccc2c(c1)OC(O)(C(F)F)CC2=O (stereo unspecified)	0	0	0	0	0
Cc1ccc(SC[C@H](Cc2ccccc2)N2CCN(CCc3ccccc3)CCC2=O)cc1	0	0	0	19	0
O=C1OC(c2ccccc2)(c2cc(Br)c(O)c(Br)c2)c2ccccc21 (stereo unspecified)	0	0	0	0	0
COCCCNC(=O)c1cc2cc(Br)ccc2oc1=O	0	0	0	0	0
COc1ccc(S(=O)(=O)NCCS(=O)(=O)N2CCN(c3ccccc3)CC2)cc1	0	0	0	19	0
C[C@]12Cc3ccccc3C1CC1=N[C@@H](C3CCCCC3)O[C@@]13C[C@@H]2C(=O)N3C1CCN(Cc2ccccc2)CC1 (stereo partly specified)	0	-	0	-	0
O=S(=O)(c1ccc(F)cc1)N1CCC(c2nc3ccccc3o2)CC1	0	-	0	-	0
Cc1ccc(NC(=O)COC(=O)C2CCN(c3ccc(C(F)(F)F)cn3)CC2)cc1C	0	0	0	11.9	0
CCc1c(Cc2ccccc2)ncn1CCc1ccccc1OC	0	-	0	-	0
COCCCNC(=O)C[C@@H]1C(=O)N2CCCC3=C2[C@@]1(C(=O)OC)CCCC3	0	-	0	-	0
CN(CCCNC(=O)c1cn(C)c2ccc(S(=O)(=O)N(C)C)cc2c1=O)c1ccccc1	0	0	0	18	0
O=C(CSCc1ccc(C(=O)O)cc1)Nc1ccc2ccccc2c1	0	0	0	0	0
Cc1cccc(NS(=O)(=O)c2ccc(NC(=O)CN(c3cc([N+](=O)[O-])ccc3C)S(C)(=O)=O)cc2)c1	14	0	36	22	0
O=C(Nc1ccc(O)cc1)c1ccc(NC(=O)c2cccs2)cc1	0	0	0	27.9	0
O=S(=O)(c1ccc(Cl)cc1)N1CCN(C(=S)Nc2ccc(F)c(Cl)c2)CC1	0	0	0	18	0
SMILES	ADAM17 inh	FAS-TE inh	ADAM10 inh	NR3A LBD binder	KLK7 zymogen act
CCCCCCCCNS(=O)(=O)CC1NCc2cc(F)ccc21 (stereo unspecified)	0	-	0	-	0
COCCOC(=O)N(C)C[C@@H]1OCCCC[C@H](C)Oc2ccc(NC(=O)Nc3ccccc3)cc2C(=O)N([C@@H](C)CO)C[C@H]1C	0	-	0	-	-
CCN(CC)c1ccc(-c2nn3c(-c4ccc(C(C)(C)C)cc4)nnc3s2)cc1	0	-	0	-	0
CCOc1ccc(CCNC(=O)c2nnn(CC(=O)Nc3ccccc3C)c2N)cc1OCC	0	0	0	12	0
O=C(NCc1cccs1)O[C@H]1CC[C@@]23CCCN2C(=O)CCC[C@H]3C1	0	-	0	-	-
CC(=O)/C(=C/N(C)C)C(=O)Nc1ccc(Cl)cc1Cl	0	0	0	0	0
COc1ccc(NC(=O)Nc2ccc(F)c(Cl)c2)cc1	0	0	0	31	0
COc1ccc(Cn2nnnc2CN(Cc2cc3ccc(C)cc3[nH]c2=O)C2CCCC2)cc1	0	0	0	0	15
COc1ccc(-c2cc(-c3nnc4sc(Cc5cccs5)nn34)[nH]n2)cc1	0	-	0	-	0
CC(=O)Nc1ccc(NC(=O)CSc2nnc(NC(=O)c3ccc(Br)o3)s2)cc1	0	0	0	16	0
O=C(Nc1ccc(-c2cn3ccsc3n2)cc1)C1CCCC1	0	0	0	0	0
COc1ccc(C(=O)N[C@@H]2CC[C@@]34CCCN3C(=O)CCC[C@H]4[C@H]2C)cc1	0	-	0	-	-
Cc1c(C(=O)Nc2ccc3oc(-c4cccnc4)nc3c2)oc2ccccc12	0	0	0	16	0
Cc1ccc(-n2c(SCC(=O)Nc3cccc4ccccc34)nnc2-c2ccccc2)cc1	0	-	0	-	0
Cc1ccc(-n2c(SCC(=O)Nc3cccc4ccccc34)nnc2-c2cnccn2)cc1	0	-	0	-	0
COc1ccc(C(C)C)cc1S(=O)(=O)N1CCC(C(=O)NCC2CCCO2)CC1 (stereo unspecified)	0	0	0	11	0
CC(C)(C)NC(=O)C(c1ccc(-c2ccccc2)cc1)N(C[C@H]1CC[C@@H]([C@@H]2CC[C@H](CO)O2)O1)C(=O)c1ccc(-c2ccccc2)cc1 (stereo partly specified)	-	0	-	29.9	-
CCOC(=O)c1ccc(-c2ccc(/C=N/NC(=O)CN(c3ccccc3Br)S(C)(=O)=O)o2)cc1	0	0	0	12	0
CCOC(=O)[C@@]12CCCC3=C1N(CCC3)C(=O)[C@H]2CC(=O)NCCCOC	0	-	0	-	0
Cc1cccc(NC(=O)CSc2nnc(NC(=O)C3CCC3)s2)c1	0	0	0	18.4	0
O=C(NCCc1ccccc1)OCc1cn(-c2cccc(C(F)(F)F)c2)nn1	0	-	0	-	0
CC(C)CN(C(=O)CCC(=O)OC(C)C(=O)Nc1cccc(C#N)c1)c1c(N)n(CC(C)C)c(=O)[nH]c1=O (stereo unspecified)	0	0	0	0	0
CS(=O)(=O)c1ccc(C(=O)OCC(=O)NC(=O)C2CCCCC2)cc1[N+](=O)[O-]	0	0	0	19	0
O=C([C@@H]1C[C@H]1c1ccccc1)N1CC[C@H]2[C@H](CCCN2Cc2ccccc2)C1	0	-	0	-	0
O=C1N=c2ccccc2=C1c1sc(NS(=O)(=O)c2ccccc2)nc1O	0	0	0	0	0
SMILES	ADAM17 inh	FAS-TE inh	ADAM10 inh	NR3A LBD binder	KLK7 zymogen act
O=C(CSc1ccc(Cl)cc1)Nc1ccc(N2CCN(C(=O)c3ccco3)CC2)cc1	0	0	0	0	0
COc1cc(-c2cc(C(=O)Nc3ccc(O)cc3)c3ccccc3n2)cc(OC)c1OC	0	0	0	0	0
CCCc1cc(=O)oc2c(C)c(OS(C)(=O)=O)ccc12	0	0	0	16	0
Cc1ccc(-n2c(Cl)c(Cl)nc(Cl)c2=O)cc1	-	78.3	-	0	-
N#Cc1ccc(NC(=O)Nc2ccc(Cl)cc2)cc1	0	0	0	34	0
COc1cccc(CNC(=O)c2ccccc2NC(=O)C2=C(C)OCCS2)c1OC	0	0	0	112	0
O=c1oc2ccccc2cc1-c1csc(Nc2nc3c(F)cccc3s2)n1	0	0	0	23	0
CC(C)c1cc(C(C)C)c(S(=O)(=O)N2CCCC(C(=O)NCc3cccs3)C2)c(C(C)C)c1 (stereo unspecified)	0	-	0	-	0
Nc1[nH]n(-c2ccccc2)c(=O)c1N=Nc1ccc2ncsc2c1	0	0	0	14	0
